Bioassay records (PubChem)
Only some compounds are listed: those with a hit (about 6.3% of all), similar ones and a draw of the others.
MK inhibit = S. pneumoniae MK inhibitors, primary screen, biochemical, PK/LDH-coupled NADH absorbance. hit rate 0.48% among 65,000. inhibition, % at 10 µM. mevalonate kinase [Streptococcus pneumoniae D39]. purified MK, PK/LDH-coupled NADH absorbance 340 nm. AID 555, 2006;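 active = ranked among the strongest by inhibition in the single 10 µM screen, a fixed top-ranked set picked for dose follow-up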
PMK inhibit = S. pneumoniae PMK inhibitors, primary screen, biochemical, mevalonate pathway, pilot trial included. phosphomevalonate kinase (Streptococcus pneumoniae D39). purified PMK, PK/LDH-coupled NADH absorbance 340 nm. inhibition, % at 10 µM. hit rate 0.49% among 65,000;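 active = top-ranked compounds by inhibition in the single 10 µM screen, taking a fixed number of the strongest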;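 also: 0% = full reaction with DMSO carrier and 100% = background rate without enzyme reaction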
DPM-DC inhibit = S. pneumoniae DPM-DC inhibitors, primary screen, biochemical, PK/LDH-coupled NADH fluorescence; diphosphomevalonate decarboxylase (Streptococcus pneumoniae D39); calls only at 10 µM; purified DPM-DC; hit rate 0.49% among 65,000; AID 556, 2006;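 active = the 320 compounds with the highest percent inhibition in the single-dose primary screen, excluding strongly autofluorescent ones, cut at about 32% in these data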;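 also: kinetic rate of NADH fluorescence loss reporting ADP formed by the decarboxylase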
NADH enzymes = inhibitors of PK/LDH coupling enzymes, profiling panel, artefact control, biochemical, MLSMR library. coupled PK/LDH NADH assays, four targets. IC50, µM (series often up to 10 µM), for inactives: top-dose inhibition. hit rate 0.02% among 65,000. AID 774, 2007;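 active = single-dose screening hits from any of four coupled enzyme assays that gave an IC50 when retested across doses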;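 also: the DPM-DC format reads NADH fluorescence rather than 340 nm absorbance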
A340 absorber = compound light absorbance at 340 nm, profiling panel, artefact control, biochemical, MLSMR library, data from PS, PMK, MK assays. 65,000 tested, under 10 active. fold change at 10 µM. AID 708, 2007. compound absorbance at 340 nm, fold over control;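 active = at 10 µM dose, initial 340 nm absorbance at least 2 fold that of control wells; inactive = change under 2 fold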;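 also: initial absorbance extrapolated from kinetic A340 decline of NADH oxidation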
Fluor 339 460 = intrinsic fluorescence of library compounds, ex339/em460 – biochemical, MLSMR library, data from DPM-DC assay, artefact control, profiling panel. AID 709, 2007. fluorescence fold increase at 10 µM. compound autofluorescence, ex339/em460 nm, NADH buffer; active compounds read high; 1 = no-compound wells, NADH background. hit rate 5.5% among 65,000;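 active = at 10 µM, mean starting fluorescence two-fold or more over control wells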;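 also: signal is the first read of a kinetic run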
* = called active by the depositor; i = inactive; · = not tested or not shown.

SMILES | MK inhibit | PMK inhibit | DPM-DC inhibit | NADH enzymes | A340 absorber | Fluor 339 460
COc1cc(NS(=O)(=O)c2ccc(Br)cc2)c(OC)cc1NC(=O)c1ccco1 | 0 | 17 | i | 6% | 1 | 1.1
Cc1cc(NC(=O)CN2CCN(c3ccccc3F)CC2)nc2c1c(=O)oc1ccccc12 | 15 | 0 | i | 5% | 1.1 | 1
CCOC(=O)C1Cc2cc3c(cc2C1=O)CC(C(=O)OCC)C3=O (stereo not given) | 0 | 2 | · | 1% | 1.1 | 3.7*
O=C(Nc1cccc(-c2cn3cccnc3n2)c1)c1ccc(Br)o1 | 2 | 13 | · | 8% | 1.1 | 5.2*
COc1ccc(-c2cc(C(N)=O)nc(N3CCCCCC3)n2)cc1 | 7 | 11 | · | 9% | 1.1 | 3.5*
CCOC(=O)N1CCN(C(=O)Nc2ccc3nc(C)sc3c2)CC1 | 0 | 4 | i | 1% | 1 | 1.2
Cc1cc(C)c(C#N)c(N2CCCC(C(N)=O)C2)n1 (stereo not given) | 2 | 9 | · | 6% | 1 | 4.1*
CCOc1ccc(CN2CCN(S(=O)(=O)c3ccc(NC(C)=O)cc3)CC2)cc1OC | 63* | 12 | i | 25% | 1 | 1.1
O=C(Nc1sc2c(c1C(=O)O)CCCC2)c1cccs1 | 8 | 8 | i | 5% | 1.1 | 1.1
CCCN1C2CCCC1CC(NC(=O)c1cc(OC)c(OC)c(OC)c1)C2 (stereo not given) | 7 | 11 | i | 6% | 1 | 1
CCCCN(C)C(=O)CCC(=O)Nc1ccc2nc(N3CCOCC3)cc(C)c2c1 | 7 | 12 | · | 10% | 1.1 | 4.8*
Cc1cc(C)n2cc(CSc3ncccc3C(=O)O)nc2n1 | 9 | 13 | · | 11% | 1 | 5*
O=C1NC(c2ccc3c(c2)OCO3)Nc2ccccc21 (stereo not given) | 6 | 11 | · | 9% | 0.99 | 4.8*
Cn1c(=O)n(CCc2ccccc2)c(=O)c2c1nc1n2CCCN1c1ccc(F)cc1 | 2 | 5 | i | 2% | 1 | 1.1
CCOC(=O)N1CCN(C(=O)Cn2nc(-c3ccc(Cl)cc3)ccc2=O)CC1 | 0 | 25* | i | 8% | 1 | 1.1
N#Cc1nc(-c2ccc(F)cc2)oc1NCCN1CCOCC1 | 9 | 3 | · | 6% | 1.1 | 2.1*
c1ccc(Cn2nnc3c(N4CCc5ccccc5C4)ncnc32)cc1 | 5 | 10 | i | 5% | 0.97 | 1.1
c1ccc2[nH]c(-c3cscn3)nc2c1 | 4 | 3 | i | 2% | 0.97 | 0.99
CCOC(=O)C1=C(C)N(C)C(C)=C(C(=O)OCC)C1c1ccncc1 | 8 | 1 | i | 3% | 1.1 | 1.1
c1csc(-c2cnc3ccccc3n2)c1 | 2 | 7 | · | 5% | 1 | 3.6*
CCOC(=O)Cc1c(C)nc2c(-c3cccc(Br)c3)c[nH]n2c1=O | 1 | 4 | · | 3% | 1.1 | 2.2*
CCOc1ccc(-c2cc(C(=O)N3CCN(c4ccccn4)CC3)c3ccccc3n2)cc1 | 0 | 12 | i | 4% | 0.98 | 1.6
O=S(=O)(c1cnc[nH]1)N1CCc2ccccc21 | 5 | 7 | i | 4% | 0.99 | 1
COc1ccc(Oc2coc3c(CN(C)C)c(O)ccc3c2=O)cc1 | 9 | 19 | · | 14% | 1.2 | 2.3*
CC(=O)/C=C(\C)NCCNc1c(F)c(F)c(CO)c(F)c1F | 0 | 13 | i | 4% | 1 | 1.1
COc1ccc(C2C3=C(CCCC3=O)Nc3nc4ccccc4n32)cc1OC (stereo not given) | 10 | 6 | · | 8% | 1.2 | 3*
Cn1c(C(=O)NC2CCCC2)cc2c(=O)n(C)c3ccccc3c21 | 8 | 3 | i | 5% | 1.1 | 1.3
O=C(OCC(=O)N1CCOCC1)c1ccc[nH]c1=O | 6 | 9 | i | 5% | 1 | 1.1
CCN=C1Cn2c(nc3scc(-c4ccccc4)c3c2=O)CN1CC | 0 | 4 | i | 4% | 1 | 2.4*
CCC(C)n1c(SCC(=O)NC(=O)Nc2ccc3c(c2)OCCO3)nc2ccccc2c1=O (stereo not given) | 7 | 5 | i | 4% | 1 | 1.1
